Active and inactive are the calls of the source.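 The calls were made as follows, unless noted: active = NADPH fluorescence slope more negative than the mean of all samples by about 3 SD, 99.7% confidence; inactive = the rest.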
What was measured:
[1] = inhibitors of TNFa-induced NFkB p65 translocation, primary screen, imaging, HUVEC, MLSMR starter and 10KST1 sets (AID 438;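 active = inhibition above 20% together with a positive visual image hit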;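 also: compound added about 3h40 before a 20 min TNFalpha stimulation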;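 as to inhibition: signal is the nuclear over cytoplasmic p65 intensity ratio per well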); conditions: HUVEC TNFa-induced p65 nuclear translocation; cell count: measured here: nuclei count (cytotoxicity indicator), at 2.08 µM; inhibition: at 2 µM, stronger effect = higher value, 0% TNFa-plus-vehicle, 100% no-TNFa wells
[2] = reduction of polyQ htt aggregates in cells – imaging, exon1htt(103Q)mCFP cells, high-content imaging, primary screen (AID 483;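 active = visual image review flags a hit and inhibition of aggregation exceeds 20%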;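 also: compound exposure lasted 3 days before fixation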;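 as to nuclei count: percent of the per-plate median nuclei count of sample wells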); conditions: exon1htt(103Q)mCFP cell line, aggregate imaging, at 2 µM; inhibition of aggregation: stronger effect = higher value; nuclei count: measured here: cell count, toxicity
[3] = endothelial E-selectin expression blockers – imaging, HUVEC, immunofluorescence, MLSMR starter and 10KST1 sets, primary screen (AID 487;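 active = visually confirmed hit in the image check and inhibition above 20%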;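 as to inhibition: signal is fraction of cell area covered by stained E-selectin grains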;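 as to nuclei count: 100% = median nuclei count of all wells on the same plate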); conditions: HUVEC TNFalpha-induced E-selectin immunofluorescence imaging, at 2 µM; inhibition: stronger effect = higher value; nuclei count: measured here: cell number, toxicity
[4] = target: Voltage-gated potassium channel subunit beta-2 (Rattus norvegicus) (UniProt P62483); experiment: inhibitors of rat Kvbeta2 reductase activity – biochemical, NADPH fluorescence, primary screen (AID 622;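 active = fluorescence slope higher than the sample average by over 3 SD, cut at about -0.22 in these data, passing the limit was not always enough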;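 also: slope of raw intensity against log time taken from 70 to 1610 s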); conditions: recombinant KvBeta, 4-cyanobenzaldehyde reduction, at 10 µM, stronger effect = higher value
Voltage-gated potassium channel subunit beta-2 (Rattus norvegicus), sequence (P62483 whole entry, looked up): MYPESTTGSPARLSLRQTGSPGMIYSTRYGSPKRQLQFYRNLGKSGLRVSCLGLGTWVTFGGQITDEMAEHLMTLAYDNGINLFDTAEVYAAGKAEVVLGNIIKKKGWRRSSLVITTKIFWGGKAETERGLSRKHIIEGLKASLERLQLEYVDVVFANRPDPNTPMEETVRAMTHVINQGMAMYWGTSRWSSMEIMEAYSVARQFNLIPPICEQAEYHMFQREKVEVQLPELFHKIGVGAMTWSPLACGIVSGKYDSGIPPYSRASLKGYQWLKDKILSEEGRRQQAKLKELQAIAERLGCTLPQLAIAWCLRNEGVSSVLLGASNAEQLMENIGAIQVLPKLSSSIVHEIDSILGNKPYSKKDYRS

[5] = target: Voltage-gated potassium channel subunit beta-2 (Rattus norvegicus) (UniProt P62483); experiment: enhancers of rat Kvbeta2 NADPH turnover – biochemical, NADPH fluorescence, primary screen (AID 623); conditions: Recombinant KvBeta, NADPH fluorescence decrease slope, 10 min; at 10 µM; stronger effect = lower value;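 also: fluorescence intensity change per second fitted from 20 to 320 s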
[6] = target: Alpha-2C adrenergic receptor (Homo sapiens) (UniProt P18825); experiment: compounds altering alpha2C-coupled GIRK flux – cell-based, HEK293 alpha2C/GIRK1/2, thallium flux, primary screen (AID 624;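 active = fluorescence slope after compound addition differing from the mean of all screened samples at 99.7% confidence, in either direction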;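 also: slope of fluorescence ratio to pre-addition baseline per second over 15 to 24 s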); conditions: thallium flux BTC fluorescence, at 10 µM, actives lie on both sides
Alpha-2C adrenergic receptor (Homo sapiens), sequence (P18825 whole entry, looked up): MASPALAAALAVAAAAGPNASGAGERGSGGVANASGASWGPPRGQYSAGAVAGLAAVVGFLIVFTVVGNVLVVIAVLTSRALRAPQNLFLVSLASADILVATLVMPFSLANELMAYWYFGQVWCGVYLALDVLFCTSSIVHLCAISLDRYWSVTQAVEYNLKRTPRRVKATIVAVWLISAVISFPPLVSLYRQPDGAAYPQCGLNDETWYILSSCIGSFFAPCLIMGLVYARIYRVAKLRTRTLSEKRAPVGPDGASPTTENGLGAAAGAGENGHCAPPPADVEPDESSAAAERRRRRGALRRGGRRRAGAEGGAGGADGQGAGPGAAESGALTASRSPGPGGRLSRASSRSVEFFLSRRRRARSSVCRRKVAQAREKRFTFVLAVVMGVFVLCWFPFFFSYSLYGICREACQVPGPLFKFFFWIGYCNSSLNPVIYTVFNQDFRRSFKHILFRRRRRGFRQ

[7] = blockers of RIG-like receptor reporter activation – cell-based, Sendai virus stimulus, luciferase, 10K MLSCN set, TLR/RLR signaling modifier project, primary screen (AID 602276;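 active = inhibition at or above 50% at 10 µM; inactive = inhibition below 50%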;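 also: firefly luciferase from ISG56 promoter only with Renilla not read in this screen; 0% = Sendai virus plus DMSO and 100% = medium plus DMSO without virus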); conditions: HEK293 RL24 IRF3 luciferase reporter, at 10 µM, stronger effect = higher value
[8] = TLR3 IRF3 reporter activation blockers – cell-based, poly I:C stimulus, luciferase, 10K MLSCN set, primary screen (AID 602277;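 active = inhibition of the reporter signal at or above 50%; inactive = inhibition below 50%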); conditions: HEK293-TLR3 RL24 IRF3 luciferase reporter, at 10 µM, stronger effect = higher value

Row | Compound | cell count [1] | inhibition [1] | inhibition of aggregation [2] | nuclei count [2] | inhibition [3] | nuclei count [3] | fluorescence slope [4] | NADPH fluorescence slope [5] | slope [6] | inhibition [7] | inhibition [8]
1 | CC(C)C(=O)Nc1ccc(-c2nc3cccnc3o2)cc1 | 413 | 6.7% (inactive) | 12.8% (inactive) | 109% | 23.3% (inactive) | 107% | -0.262 (inactive) | 4.8e-06 (inactive) | 0.0065 (inactive) | -33.7% (inactive) | -147% (inactive)
2 | COc1ccc(-n2c(=O)cc(N3CCN(Cc4ccccc4)CC3)[nH]c2=O)cc1 | 672 | -2.4% (inactive) | -0.4% (inactive) | 119% | 26.6% (inactive) | 108% | -0.621 (inactive) | 1.9e-05 (inactive) | 0.00623 (inactive) | 12.1% (inactive) | 18.9% (inactive)
3 | CCC(=O)c1cc(F)c(N2CCN(C(=O)c3ccco3)CC2)cc1C | 611 | -1.3% (inactive) | -12.2% (inactive) | 128% | -10.1% (inactive) | 104% | -0.519 (inactive) | -4.1e-05 (inactive) | 0.00579 (inactive) | 1.51% (inactive) | -21.1% (inactive)
4 | COc1ccccc1-n1c(SCC(=O)Nc2ccc3c(c2)OCO3)nc2c(c1=O)SCC2 | 324 | -4.6% (inactive) | -2.1% (inactive) | 94.7% | -54.1% (inactive) | 137% | -0.545 (inactive) | 4.8e-05 (inactive) | 0.00487 (inactive) | -5.47% (inactive) | 7.78% (inactive)
5 | CCCCN(C)Cc1c(O)ccc2c(-c3ccccc3)cc(=O)oc12 | 303 | 0.3% (inactive) | 5% (inactive) | 103% | -26.5% (inactive) | 96.4% | -0.158 (active) | -2.3e-05 (inactive) | 0.00475 (inactive) | -3.57% (inactive) | 28.4% (inactive)
6 | Cc1onc(-c2ccccc2)c1C(=O)N1CCN(C(=O)c2ccco2)CC1 | 601 | 2.2% (inactive) | -0.2% (inactive) | 111% | -20.4% (inactive) | 93.8% | -0.5 (inactive) | -4.3e-05 (inactive) | 0.00556 (inactive) | 14.1% (inactive) | 20.5% (inactive)
7 | Cn1c(=O)oc2cc(S(=O)(=O)NC3CCN(Cc4ccccc4)CC3)ccc21 | 621 | -6.3% (inactive) | 59.7% (active) | 70.5% | -37.9% (inactive) | 99.7% | -0.57 (inactive) | 1.4e-06 (inactive) | 0.0068 (inactive) | 10.4% (inactive) | 33.8% (inactive)

— PubChem BioAssay
